The values below come from PubChem BioAssay.

The structures appear in SMILES notation. The source made the active and inactive calls.

Assay [1] relates to Plasmodium falciparum Sir2 (PF13_0152, Sir2A). Briefly: pfSir2 binders on small-molecule microarrays, primary screen, biochemical, small-molecule microarray, 635 nm fluorescence (AID 1098).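 Further: score merges spot fluorescence intensity with its signal-to-noise ratio.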 Conditions: small-molecule microarray binding, fluorescence 635 nm; higher = more signal.
The nature of assay [2]: small-molecule microarray binders of probe aDKK1, primary screen, biochemical, biotinylated probe, 635/667 nm fluorescence (AID 1099).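 Further: score merges 667nm spot fluorescence with signal to noise across triplicate slides; reference of the scale not given here.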 Conditions: higher = more signal.
A short description of assay [3]: small-molecule microarray binders of probe aCHRDL2, primary screen, biochemical, biotinylated probe, 635/667 nm fluorescence (AID 1100). To be noted: higher = more signal.
Assay [4] in a line: splicing luciferase reporter signal modulators, primary screen, spliceosome inhibition project, cell-based, HEK293, splice +/- reporter (AID 1101).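 Further: HEK293 cells carrying a splicing-competent luciferase reporter gene; test concentration not given here.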 Conditions: luminescence, 24 h, higher = more signal, called active from +8 up or from −8 down. Background: A reporter such as luciferase makes a cellular process visible.
In assay [5] the target is Fibroblast growth factor 10 (Homo sapiens) (UniProt O15520). Nature of the assay: FGF10 binders on small-molecule microarrays, primary screen, biochemical, small-molecule microarray, 635 nm fluorescence (AID 1102). To be noted: FGF10 binding, fluorescence 635 nm, higher = more signal.
The subject of assay [6] is glycogen synthase kinase-3 (GSK3A per assay name; protocol says GSK3B). Nature of the assay: GSK3 binders on small-molecule microarrays, primary screen, biochemical, small-molecule microarray, 635 nm fluorescence, GSK3A (AID 1103). Further: the record names both GSK3A and GSK3B. Conditions: small-molecule microarray binding, fluorescence 635 nm; higher = more signal.
The target of assay [7] is Epidermal growth factor receptor (Homo sapiens) (UniProt P00533). Nature of the assay: EGFR binders on small-molecule microarrays, primary screen, biochemical, small-molecule microarray, 635 nm fluorescence (AID 1104).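 Further: score merges 667 nm emission intensity with spot signal to noise over triplicate slides.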 Conditions: EGFR binding, higher = more signal.
For assay [8], the target named is Follistatin-related protein 3 (Homo sapiens) (UniProt O95633). Nature of the assay: FSTL3 binders on small-molecule microarrays, primary screen, biochemical, small-molecule microarray, 635 nm fluorescence (AID 1105).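 Further: score merges emission near 667 nm and signal to noise per printed spot across three slides.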 To be noted: FSTL3 binding, higher = more signal.
The target of assay [9] is Dickkopf-related protein 1 (Homo sapiens) (UniProt O94907). Briefly: DKK1 binders on small-molecule microarrays, primary screen, biochemical, small-molecule microarray, 635 nm fluorescence scan (AID 1106).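 Further: score merges emission near 667 nm with signal to noise over three replicate slides.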 To be noted: DKK1 binding, higher = more signal.
Assay [10] has as its system Inhibin beta A chain (activin A). Briefly: INHBA (activin A) binders on microarrays, primary screen, biochemical, small-molecule microarray, 635 nm fluorescence scan (AID 1107).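 Further: mouse activin A protein probed at 4.33 µg/mL on printed slides; score merges bound-protein fluorescence near 667 nm with spot signal-to-noise.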 To be noted: small-molecule microarray binding, higher = more signal.

Sequence of Fibroblast growth factor 10 (Homo sapiens) (O15520 whole entry, looked up): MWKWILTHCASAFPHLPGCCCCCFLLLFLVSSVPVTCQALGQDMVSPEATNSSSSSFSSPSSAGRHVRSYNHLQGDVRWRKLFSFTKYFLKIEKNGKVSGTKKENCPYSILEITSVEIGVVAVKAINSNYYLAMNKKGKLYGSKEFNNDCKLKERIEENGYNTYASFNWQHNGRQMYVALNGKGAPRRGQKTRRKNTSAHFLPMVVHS
Sequence of Dickkopf-related protein 1 (Homo sapiens) (O94907 whole entry, looked up): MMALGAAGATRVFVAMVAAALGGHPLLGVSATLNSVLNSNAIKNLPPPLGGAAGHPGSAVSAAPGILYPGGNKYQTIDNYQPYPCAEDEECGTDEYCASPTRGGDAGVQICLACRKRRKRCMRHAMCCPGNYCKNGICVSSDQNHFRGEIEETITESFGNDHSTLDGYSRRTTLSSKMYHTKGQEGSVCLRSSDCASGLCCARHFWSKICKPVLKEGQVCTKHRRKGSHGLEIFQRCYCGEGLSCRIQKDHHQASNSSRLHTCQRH
Sequence of Epidermal growth factor receptor (Homo sapiens) (P00533 whole entry, looked up): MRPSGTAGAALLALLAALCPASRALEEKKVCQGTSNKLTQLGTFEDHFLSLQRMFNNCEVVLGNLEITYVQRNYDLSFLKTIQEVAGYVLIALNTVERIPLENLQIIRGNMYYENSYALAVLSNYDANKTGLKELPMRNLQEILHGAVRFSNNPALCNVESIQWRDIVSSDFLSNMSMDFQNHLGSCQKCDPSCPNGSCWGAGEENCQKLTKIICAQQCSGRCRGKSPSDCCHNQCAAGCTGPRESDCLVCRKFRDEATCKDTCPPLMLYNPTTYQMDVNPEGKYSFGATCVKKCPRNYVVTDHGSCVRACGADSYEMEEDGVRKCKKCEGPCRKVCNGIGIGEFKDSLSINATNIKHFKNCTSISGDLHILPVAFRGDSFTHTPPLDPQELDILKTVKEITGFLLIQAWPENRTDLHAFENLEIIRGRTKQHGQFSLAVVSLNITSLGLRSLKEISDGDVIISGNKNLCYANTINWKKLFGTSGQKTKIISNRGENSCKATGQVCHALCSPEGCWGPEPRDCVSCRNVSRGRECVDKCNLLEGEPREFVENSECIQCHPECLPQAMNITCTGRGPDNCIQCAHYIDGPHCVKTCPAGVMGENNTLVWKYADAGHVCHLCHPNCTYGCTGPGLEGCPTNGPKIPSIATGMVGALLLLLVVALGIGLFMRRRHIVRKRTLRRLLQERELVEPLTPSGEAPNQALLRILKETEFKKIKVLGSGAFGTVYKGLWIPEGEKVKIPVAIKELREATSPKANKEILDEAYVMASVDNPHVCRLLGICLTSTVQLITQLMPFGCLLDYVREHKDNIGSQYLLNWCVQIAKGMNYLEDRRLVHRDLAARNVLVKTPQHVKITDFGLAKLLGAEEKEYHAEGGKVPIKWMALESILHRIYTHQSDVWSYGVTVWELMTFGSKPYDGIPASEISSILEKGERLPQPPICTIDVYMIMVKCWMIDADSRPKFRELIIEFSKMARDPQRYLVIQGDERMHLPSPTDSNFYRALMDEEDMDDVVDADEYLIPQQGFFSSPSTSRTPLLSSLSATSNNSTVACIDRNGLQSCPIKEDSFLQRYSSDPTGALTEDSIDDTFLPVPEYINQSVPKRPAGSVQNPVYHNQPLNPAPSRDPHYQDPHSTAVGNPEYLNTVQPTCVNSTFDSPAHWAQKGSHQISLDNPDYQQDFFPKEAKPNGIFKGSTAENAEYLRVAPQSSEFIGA
Sequence of Follistatin-related protein 3 (Homo sapiens) (O95633 whole entry, looked up): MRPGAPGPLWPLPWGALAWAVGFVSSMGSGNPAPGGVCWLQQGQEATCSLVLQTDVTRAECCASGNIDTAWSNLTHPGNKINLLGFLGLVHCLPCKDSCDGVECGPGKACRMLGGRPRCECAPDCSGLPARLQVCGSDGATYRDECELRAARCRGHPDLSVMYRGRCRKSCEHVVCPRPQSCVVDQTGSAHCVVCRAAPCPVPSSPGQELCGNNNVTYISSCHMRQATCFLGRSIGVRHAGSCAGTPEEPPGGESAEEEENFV

As for `CCOC(=O)[C@@H]1CCCCN1C(=O)C(=O)OC`, the composite z-score in assay [1] was 0.157; in [2], -0.0335; in assay [3] it was -0.402; in [5] it was 0.549; in [6], 0.547; in assay [7], 0.243. For the same molecule, the composite z-score is 0.751 in assay [8], 0.333 in assay [9] and -0.206 in [10]. Besides, the z-score in assay [4] was 1.11 (inactive).
Take `COCCOC(=O)N1C(=O)[C@@]2(c3cc(C#CCNC(N)=O)ccc31)[C@H](C(N)=O)[C@H]1C(=O)O[C@H](c3ccccc3)[C@H](c3ccccc3)N1[C@@H]2c1ccccc1OCCO`: the composite z-score in [1] was 1.16; in [2], 0.0377; in assay [3] it was 0.803; in assay [5] it was 1.07; in assay [6] it was 0.782; in assay [7], 0.302. For the same molecule, the composite z-score was 1.31 in assay [8], 0.78 in assay [9] and 1.11 in assay [10]. The z-score in assay [4] was 0.565 (inactive).
For `Cc1ccc(C(C)CC(O)C2C=CC3C(=O)N(c4ccccc4)C(=O)C3N2Nc2ccccc2)o1` (stereo not given), the composite z-score in assay [1] was 0.844; in assay [2] it was 1.01; in assay [3] it was 0.693; in assay [5], 0.981; in [6], 1.28; in [7], 0.554. For the same molecule, the composite z-score was 1.2 in assay [8], -0.174 in assay [9] and 0.843 in assay [10]. For the same molecule, the z-score in [4] was -0.392 (inactive).
With `CC(C)C(CO)N1C(=O)[C@@H]2C3C(=O)OCCC/C=C\[C@H]3OC23C=CCN(c2ccc4ccccc4c2)C(=O)[C@@H]13` (stereo not given in full), the composite z-score is 0.552 in [1]; -0.167 in [2]; 0.375 in assay [3]; 0.0329 in [5]; -1.01 in [6]; -1.2 in assay [7]. The figures for the composite z-score in assay [8], in assay [9] and in assay [10] were -0.602, -0.4 and 0.791, respectively. In [4], the z-score was -0.298 (inactive).
Regarding `COC(=O)[C@@]1(Cc2ccccc2)[C@H]2c3cc(C(=O)N(C)C)n(Cc4ccc(C)o4)c3C[C@H]2CN1C(=O)c1ccccc1`, the composite z-score in assay [1] came to 0.527; in [2] it was 2.33; in assay [3], 1.57; in assay [5], 0.93; in [6], 0.502; in [7] it was 0.857. Further, the composite z-score was 0.897 in [8], -1.11 in assay [9] and 1.44 in assay [10]. Moreover, in assay [4], the z-score was -2.02 (inactive).
Turning to `CCCCCN1CC=CC23O[C@@H]4/C=C\CCC(C)OC(=O)C4[C@H]2C(=O)N(C(CO)C(C)C)[C@@H]3C1=O` (stereo not given in full), the composite z-score in assay [1] was 1.63; in assay [2] it was -0.612; in assay [3], -0.288; in [5], 0.0694; in assay [6] it was -0.169; in [7] it was -0.538. Also, the composite z-score in assay [8] is 0.0876; in [9], -0.543; in assay [10], 1.18. In addition, the z-score in assay [4] is 0.139 (inactive).
Take `COc1cc2c(cc1O)C(c1cccs1)N(Cc1cc3c(cc1Br)OCO3)CC2` (stereo not given): the composite z-score in assay [1] was 1.5; in assay [2], 0.421; in [3] it was 0.726; in assay [5] it was 1.47; in assay [6] it was 1.32; in [7], 0.345. Also, the results for the composite z-score in assay [8], in [9] and in assay [10] were 1.13, 0.449 and 0.632, respectively. Moreover, the z-score in assay [4] is -0.0664 (inactive).
Take `CC#CCO[Si](C#Cc1ccccc1)(C(C)C)C(C)C`: the composite z-score was -0.849 in [1]; -0.105 in assay [2]; 0.194 in [3]; 0.754 in assay [5]; -0.872 in [6]; 0.457 in assay [7]. Further, the composite z-score in [8] was -0.719; in [9], -0.999; in [10], 1.14. The z-score in assay [4] was 1.07 (inactive).
As to `C=C(/C(=C/C[C@H](OC(=O)c1ccncc1)c1ccc(CO)o1)c1cnc2ccccc2c1)C(C)C`, the composite z-score is 0.614 in assay [1]; -0.173 in assay [2]; -0.304 in assay [3]; 1.41 in [5]; 1.16 in [6]; 0.932 in assay [7]. In addition, the composite z-score in assay [8] came to 1.46; in assay [9], 0.791; in assay [10], 1.81. In [4], the z-score was 0.984 (inactive).
Turning to `CCOC(=O)C1=CC[C@@H](c2ccccc2)N(S(=O)(=O)c2ccc(C)cc2)[C@H]1c1ccccc1`, the composite z-score in [1] was 0.264; in [2], 0.769; in assay [3] it was 0.54; in [5] it was 0.356; in [6], 0.738; in assay [7], -0.404. For the same molecule, the composite z-score in assay [8] was 0.397; in [9], -0.187; in [10], 0.903. The z-score in [4] was -0.387 (inactive).
With `COCCOC(=O)N1C(=O)[C@@]2(c3ccccc31)[C@H](C(=O)NC[C@H](O)c1ccccc1)[C@H]1C(=O)O[C@H](c3ccccc3)[C@H](c3ccccc3)N1[C@@H]2c1ccc(O)cc1`, the composite z-score in [1] is 1.54; in assay [2], 0.804; in assay [3] it was 0.24; in [5], 1.42; in assay [6] it was 1.32; in [7] it was 1.01. The composite z-score was 1.44 in assay [8], 0.827 in [9] and -0.0795 in assay [10]. Also, in assay [4], the z-score was -0.118 (inactive).
